Reference: PubChem BioAssay AID1159580 (chemical genetic matrix, 2015)
Values joined by “and” are separate entries in the source; they are usually repeats but may differ in a detail not shown here. Equal values may be shown once. The whole screen tested about 5,500 compounds, of which about 2,000 (36%) were called active. Roughly 18% stayed inconclusive and do not appear here. Cut-off read from the data, not from the text of the source: active = normalized growth mostly below about 0.91 (no sharp cut-off); inconclusive = no clear call, values can overlap the other calls; inactive = mostly above about 0.92. This is one part of the list.

Experiment: chemical genetic growth profiling, strain panel (AID 1159580);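 note: tested at 20 µM; growth read once vehicle control cultures reached saturation at 30 °C; 1 = growth at the plate median or of vehicle wells; lower values mean less growth of the strain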
Settings: S. cerevisiae deletion strains, growth OD

Measured: normalized growth

NC(=O)c1ccc[n+]([C@@H]2O[C@H](COP(=O)([O-])OP(=O)(O)OC[C@H]3O[C@@H](n4cnc5c(N)ncnc54)[C@H](O)[C@@H]3O)[C@@H](O)[C@H]2O)c1
inactive: locus YAL013W, strain DEP1, stronger effect = lower value 0.974 | locus YAL021C, strain ccr4, stronger effect = lower value 1.05 | locus YAL026C, strain drs2, stronger effect = lower value 1.04 | locus YAL030W, strain snc1, stronger effect = lower value 1.02 | locus YBL061C, strain skt5, stronger effect = lower value 1.03 | locus YBR009C, strain hhf1, stronger effect = lower value 1.05 | locus YBR021W, strain FUR4, stronger effect = lower value 0.996 | locus YBR023C, strain chs3, stronger effect = lower value 1.03 | locus YBR171W, strain sec66, stronger effect = lower value 1.06 | locus YBR229C, strain ROT2, stronger effect = lower value 0.949 | locus YBR231C, strain swc5, stronger effect = lower value 1.03 | locus YBR279W, strain paf1, stronger effect = lower value 1.02 | locus YCL011C, strain gbp2, stronger effect = lower value 1.04 | locus YCL016C, strain dcc1, stronger effect = lower value 1.04 | locus YCL029C, strain bik1, stronger effect = lower value 0.99 | locus YCL061C, strain MRC1, stronger effect = lower value 1.03 | locus YCL069W, strain vba3, stronger effect = lower value 1.03 | locus YCR088W, strain abp1, stronger effect = lower value 1.03 | locus YDL005C, strain med2, stronger effect = lower value 1.02 | locus YDL035C, strain GPR1, stronger effect = lower value 0.986 | locus YDL040C, strain nat1, stronger effect = lower value 1.03 | locus YDL074C, strain BRE1, stronger effect = lower value 1.03 | locus YDL101C, strain DUN1, stronger effect = lower value 0.987 | locus YDL134C, strain PPH21, stronger effect = lower value 0.978 | locus YDL185W, strain tfp1, stronger effect = lower value 0.994 | locus YDL192W, strain arf1, stronger effect = lower value 0.99 | locus YDR001C, strain nth1, stronger effect = lower value 1.02 | locus YDR069C, strain doa4, stronger effect = lower value 1.02 | locus YDR101C, strain arx1, stronger effect = lower value 1.01 | locus YDR137W, strain rgp1, stronger effect = lower value 1.07 | locus YDR150W, strain NUM1, stronger effect = lower value 0.965 | locus YDR159W, strain sac3, stronger effect = lower value 0.949 | locus YDR162C, strain NBP2, stronger effect = lower value 0.973 | locus YDR195W, strain ref2 1.08 | locus YDR297W, strain sur2, stronger effect = lower value 1.04 | locus YDR318W, strain mcm21, stronger effect = lower value 1.02 | locus YDR334W, strain swr1, stronger effect = lower value 1.02 | locus YDR335W, strain msn5, stronger effect = lower value 1.05 | locus YDR388W, stronger effect = lower value 0.99 | locus YDR392W, strain spt3, stronger effect = lower value 1.08 | locus YDR502C, strain sam2, stronger effect = lower value 0.992 | locus YEL003W, strain gim4, stronger effect = lower value 1.02 | locus YEL037C, strain rad23, stronger effect = lower value 1.03 | locus YEL061C, strain CIN8 (second series), stronger effect = lower value 1.02 | locus YEL061C, strain CIN8, stronger effect = lower value 0.981 | locus YER015W, strain faa2, stronger effect = lower value 1.04 | locus YER016W, strain bim1, stronger effect = lower value 1.04 | locus YER110C, stronger effect = lower value 0.973 | locus YER111C, strain swi4, stronger effect = lower value 1.03 | locus YER155C, strain BEM2 (second series), stronger effect = lower value 1.06 | locus YER155C, strain BEM2, stronger effect = lower value 0.99 | locus YER167W, strain BCK2, stronger effect = lower value 0.987 | locus YFR010W, strain ubp6, stronger effect = lower value 1.05 | locus YGL078C, strain dbp3, stronger effect = lower value 0.998 | locus YGL086W, strain mad1, stronger effect = lower value 0.992 | locus YGL167C, strain pmr1, stronger effect = lower value 1.04 | locus YGL173C, strain kem1, stronger effect = lower value 1.04 | locus YGL227W, strain vid30, stronger effect = lower value 1.03 | locus YGL240W, strain doc1, stronger effect = lower value 1.02 | locus YGL248W, strain PDE1, stronger effect = lower value 0.977 | locus YGL253W, strain hxk2, stronger effect = lower value 1.04 | locus YGR078C, strain PAC10, stronger effect = lower value 1.02 | locus YGR135W, strain pre9, stronger effect = lower value 1 | locus YGR229C, strain SMI1, stronger effect = lower value 1.02 | locus YGR252W, strain gcn5, stronger effect = lower value 0.913 | locus YHR013C, strain ard1, stronger effect = lower value 1.08 | locus YHR027C, strain rpn1, stronger effect = lower value 1.03 | locus YHR030C, strain SLT2, stronger effect = lower value 0.981 and 0.987 | locus YHR079C, strain IRE1 (second series), stronger effect = lower value 1 | locus YHR079C, strain IRE1, stronger effect = lower value 0.962 | locus YHR094C, strain hxt1, stronger effect = lower value 0.993 | locus YHR129C, strain ARP1, stronger effect = lower value 0.996 | locus YHR142W, strain chs7, stronger effect = lower value 1.09 | locus YHR200W, strain rpn10, stronger effect = lower value 0.994 | locus YIL066C, strain RNR3, stronger effect = lower value 0.982 | locus YIL073C, strain SPO22, stronger effect = lower value 0.985 | locus YIL125W, strain kgd1, stronger effect = lower value 0.986 | locus YIR030C, strain dcg1, stronger effect = lower value 0.988 | locus YJL092W, strain hpr5, stronger effect = lower value 1.02 | locus YJL095W, strain BCK1 (second series), stronger effect = lower value 1.02 | locus YJL095W, strain BCK1, stronger effect = lower value 1.03 and 0.983 | locus YJL115W, strain asf1, stronger effect = lower value 1.03 | locus YJL129C, strain trk1, stronger effect = lower value 1.06 | locus YJL134W, strain LCB3, stronger effect = lower value 0.977 | locus YJL154C, strain vps35, stronger effect = lower value 1.02 | locus YJL164C, strain tpk1, stronger effect = lower value 1.05 | locus YJL166W, strain qcr8, stronger effect = lower value 1.03 | locus YJL168C, strain set2, stronger effect = lower value 0.995 | locus YJL187C, strain SWE1 (second series), stronger effect = lower value 0.987 | locus YJR043C, strain POL32, stronger effect = lower value 1.02 | locus YJR066W, strain TOR1, stronger effect = lower value 0.943
